TRb SRC2 PPI: TRbeta-SRC2 interaction inhibition. Potency, µM (doses to about 106 µM), for the others: at the highest dose activity change, negative = inhibition, hits mostly inhibitors. TRbeta-SRC2 peptide binding, fluorescence polarization; receptor liganded with 1 µM T3. 280,000 compounds, 0.065% hits;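 further: potency means the concentration at half of the fitted maximal effect; plate controls were bound peptide for no effect and peptide without receptor for full effect; nearly all actives have a fitted effect of over 50% in size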
Target sequence (P10828 whole entry, looked up): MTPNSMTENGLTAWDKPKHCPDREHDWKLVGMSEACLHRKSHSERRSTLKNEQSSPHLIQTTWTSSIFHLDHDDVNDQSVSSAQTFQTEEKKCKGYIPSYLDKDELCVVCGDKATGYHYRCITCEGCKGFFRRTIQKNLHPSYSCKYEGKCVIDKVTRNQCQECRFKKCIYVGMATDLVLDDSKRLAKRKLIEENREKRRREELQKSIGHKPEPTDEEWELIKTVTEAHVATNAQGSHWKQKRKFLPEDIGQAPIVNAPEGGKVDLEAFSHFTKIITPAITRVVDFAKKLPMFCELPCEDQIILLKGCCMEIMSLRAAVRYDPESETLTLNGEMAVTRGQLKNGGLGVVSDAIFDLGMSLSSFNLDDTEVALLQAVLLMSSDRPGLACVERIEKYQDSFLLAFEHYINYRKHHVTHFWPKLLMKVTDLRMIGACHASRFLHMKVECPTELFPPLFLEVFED
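Quantitative HTS by FP: 0.6 uM TRb LBD, 20 nM labeled SRC2 20-mer, 1 uM T3, 5% DMSO; 5 hr ambient incubation; % activity per concentration and potencies from concentration series.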
RGS12 GoLoco inh: inhibitors of human Gai1-RGS12 GoLoco interaction (red fluorophore); AID 880; Gai1:RGS12 GoLoco peptide FP, rhodamine, 10 min; P63096; Potency, µM (top dose mostly 61.6 µM), for the others: at the top dose activity, negative = inhibition, usual class: inhibitors; 230,000 compounds, 0.44% hits; active means well fitted inhibition curve with a large enough effect, not every such curve was filed as active; inactive means no such curve, though single readings can be large or run the other way; further: potency means the concentration at half of the fitted maximal effect; on the % scale 0 is the no-effect control and ±100 the full control effect; nearly all actives have a fitted effect of over 30% in size
GCN5L2 inh-1: GCN5L2 (KAT2A) acetyltransferase inhibition; GCN5L2 HAT assay, ThioGlo1 CoA-SH fluorescence; Potency, µM (titrated, usually from 58.9 µM), for inactives: at the top dose activity change, negative = inhibition, hits mostly inhibitors; 390,000 compounds, 0.21% hits; AID 504327; further: potency means the concentration at half of the fitted maximal effect; on the % scale 0 is the no-effect control and ±100 the full control effect
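Preincubate 20nM GCN5L2 with compound 15 min, RT → add 50uM ThioGlo1 + 75uM H3(1-25) + 70uM acetyl-CoA → read fluorescence 0 and 20 min. Primary qHTS; fluorescent artifacts likely.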
VDR inh: vitamin D3 receptor (human) inhibition; VDR-SRC2-3 peptide fluorescence polarization, 2 h; Potency, µM, for the others: max response, negative = inhibition, most hits filed as inhibitors; 400,000 compounds, 0.93% hits; AID 504847; further: potency means the concentration at half of the fitted maximal effect; on the % scale 0 is the no-effect control and ±100 the full control effect
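The screen uses fluorescence polarization to detect compounds that interfere with recruitment of the SRC2-3 coactivator peptide to VDR; plates are read after 2 h at room temperature.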
TexasRed fluor: alters Texas Red total fluorescence, flagging assay interference. 280,000 compounds, 0.29% hits. Potency, µM (series often up to 106 µM), for the others: at the highest dose fluorescence change, negative = quenching. TRb/SRC2 Texas Red total fluorescence interference; active means well fitted curve in either direction with a large enough effect; inconclusive means small, poorly fitted or top-dose-only effect; further: potency means the concentration at half of the fitted maximal effect; on the % scale 0 is the no-effect control and ±100 the full control effect
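Flags fluorescent or light-absorbing compounds by total fluorescence, S + 2P, at 555 nm excitation and 632 nm emission. Mixture: 20 nM Texas Red SRC2 peptide, 0.6 uM human TRb LBD, 1 uM T3, 5% DMSO; compound exposure 5 h at ambient temperature.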
GCN5L2 inh-2: human KAT2A HAT inhibition, hit confirmation. AID 588347. GCN5L2 HAT, ThioGlo1 CoA fluorescence, 20 min. shares compounds with GCN5L2 inh-1. Potency, µM, hits mostly inhibitors. 140 compounds, 70% hits
Numbers without * were called inactive; u = inconclusive; x = no result shown; ! = not confirmed by another sample; [ ] = remark or other dose. Most compounds without a hit are left out; they make up all but 1.2% or so of the library. Unless noted, the call rests on the fitted dose curve; in most records, active means well fitted curve in the direction sought with a large enough effect; inconclusive means small, poorly fitted or top-dose-only effect, or another doubt; inactive means no such curve, though single readings can be large; an effect the other way counts as inactive or inconclusive.

SMILES	TRb SRC2 PPI	RGS12 GoLoco inh	GCN5L2 inh-1	VDR inh	TexasRed fluor	GCN5L2 inh-2
OCCN1CCN(C(=S)c2ccc(Cl)cc2)CC1	0.0%	1.5%	-3.4%	u	-0.1%	x
CCOC(=O)Cc1csc(NC(=O)CSc2nnnn2-c2ccc(C)c(C)c2)n1	14.0%	5.9%	u	-1.3%	-0.6%	u
CC(=O)NCCCN(Cc1ccc(Cl)c(Cl)c1)c1ccc(Br)cn1	x	x	x	-22.5%	x	x
CN(C)/C=C1\C=C2C(=O)c3ccccc3N2C1=O	6.3%	12.6µM*	17.8µM*	4.1%	-5.5%	36.3*
O=S(=O)(O)c1ccc(NN(c2c(O)ccc3ccccc23)S(=O)(=O)O)cc1	x	34.1%[14.2 µM]	x	x	x	x
O=C(O)c1cc(-c2ccc(-c3c(-c4ccc5c(c4)OCO5)noc3-c3ccsc3)cc2)nc2ccccc12	x	x	20µM*	u	x	16.2*
CC1=NOC(=O)/C1=C\c1ccc(-c2ccc(Cl)c(C(=O)O)c2)o1	-2.9%	-9.4%	31.6µM*	u	-4.7%	12.9*
C=C(CO)C1Cc2c(ccc3c2OC2COc4cc(OC)c(OC)cc4C2C3=O)O1 (configuration not stated)	-0.4%	-0.4%	x	x	-0.4%	x
O=c1c2ccccc2sn1-c1cc(S(=O)(=O)N2CCOCC2)ccc1N1CCCC1	10.0%	-70.4%	8.91µM*	u	0.6%	5.76*
CCSS(=O)(=O)c1cccc2cccnc12	1.9%	-33.2%	3.16µM*	15.8µM*	0.3%	3.63*
COc1cccc(C2C=C(Nc3ccccc3)C(=O)N2c2ccccc2)c1 (configuration not stated)	-1.8%	7.0%	-8.6%	-29.1%	-0.7%	x
CC(=O)NC(=S)Nc1sc2c(c1C(N)=O)CCC(C)C2 (configuration not stated)	2.9%	1.7%	20µM*	14.5%	-4.1%	32.4*
O=C(CSc1nc2ccccc2s1)Nc1cc(C(=O)O)cc(C(=O)O)c1	1.0%	22.8%	20µM*	-15.6%	-1.1%	u
CC(=O)N[C@@H]1C(O[C@H]2O[C@H](C(=O)O)C(O)[C@H](O)[C@H]2O)[C@H](O)[C@@H](CO)O[C@H]1O[C@@H]1C(C(=O)O)O[C@@H](O[C@H]2[C@H](O)[C@@H](CO)OC(O)[C@@H]2NC(C)=O)[C@H](O)[C@H]1O (some centres not stated)	x	x	-6.7%	-3.7%	x	x
Cc1c(C(=O)NCc2ccco2)oc2ccc(Br)cc12	x	x	-29.0%	-8.2%	x	x
O=C(O)CSCc1cccc2ccccc12	x	7.1%[14.2 µM]	x	x	x	x
COc1cc(N=c2ssnc2Cl)cc(OC)c1OC	4.4%	-14.3%	10µM*	u	1.4%	3.63*
c1nc2nc(Nc3ccc(N4CCOCC4)cc3)nc(NC3CCCCC3)c2[nH]1	3.2%	x	-12.2%	3.1%	-10.6%	x
O=C1ON=C(c2ccc(Cl)cc2)/C1=C/c1ccc(O)cc1	-1.5%	-3.4%	u	u	-5.5%	25.7*
O=C(CSc1nnc(-c2ccc(F)cc2)c2ccccc12)Nc1ccccc1	0.4%	-0.3%	-25.4%	-7.9%	3.7%	x
COc1ccc(C(=O)N/N=C/c2ccc3cccc(OCc4ccccc4)c3n2)cc1	3.4%	13.7%	u	-13.7%	-4.2%	22.9*
Cc1ccc([C@H]2C(C(=O)O)=CC[C@@H](c3ccc(Cl)cc3)N2S(=O)(=O)c2ccc(C)cc2)cc1	x	x	14.1µM*	-9.2%	x	u
O=C(O)CC12C[C@H]3C[C@@H](CC(O)(C3)C1)C2	x	0.6%[14.2 µM]	x	x	x	x
Cc1ccc(/C=C/C(=O)c2cc(Br)ccc2OC(=O)c2ccco2)cc1	-3.8%	5.3%	-8.0%	-2.0%	-6.6%	x
COC(=O)N1C2=C(c3ccccc3[C@@H]1CC(=O)Nc1ccc3cc4ccccc4cc3c1)[C@@H]1C(=O)N(c3ccccc3)C(=O)[C@@H]1[C@H](C)C2	-2.5%[11.2 µM]	5.0%[14.2 µM]	x	x	-3.5%[11.2 µM]	x
SMILES	TRb SRC2 PPI	RGS12 GoLoco inh	GCN5L2 inh-1	VDR inh	TexasRed fluor	GCN5L2 inh-2
Cc1cc(CCC(=O)O)c(C)cc1CCC(=O)O	-1.5%	-5.4%	-6.9%	6.2%	-0.9%	x
Cc1cc(C)c(-c2cc([C@H](C)O/N=C\[C@@H](C)[C@H](OCc3ccccc3)C(C)C)on2)c(C)c1	-5.4%[11.2 µM]	x	x	x	-6.7%[11.2 µM]	x
CC(C)=NO[C@@H](C)c1cc(-c2c(C)cc(C)cc2C)no1	0.7%[11.2 µM]	x	x	x	-0.3%[11.2 µM]	x
CN(c1ccccc1)c1ccc(/C=C(\CCC(=O)O)c2nc3ccccc3s2)cc1[N+](=O)[O-]	0.8%[53 µM]	3.1%	u	-12.9%	-3.4%[53 µM]	20.4*
COc1ccccc1NS(=O)(=O)c1cc(NC(C)=O)ccc1N1CCCCC1	4.4%	-6.8%	-14.7%	u	-2.7%	x
CCOc1ccc(-n2c(C)cc(/C=C3/C(=N)N4C(=NC3=O)SN=C4S(C)(=O)=O)c2C)cc1	-1.9%	21.8%	31.6µM*	u	-1.8%	u
Cc1ccc(S(=O)(=O)N2[C@@H](c3ccc(Br)cc3)C(C(=O)O)=CC[C@H]2c2ccc(Cl)c(Cl)c2)cc1	x	x	28.2µM*	u	x	12.9*
O=C(O)c1c(C(=O)N2N=C3/C(=C/c4ccccc4)CCCC3C2c2ccccc2)cccc1[N+](=O)[O-] (configuration not stated)	-4.5%	-3.3%	-1.3%	-8.1%	0.5%	x
CN(N=O)c1ccc(/C=C\c2ccnc3ccccc23)cc1	x	-4.0%[14.2 µM]	x	x	x	x
CCCCNS(=O)(=O)c1ccccc1	-2.9%[201 µM]	x	x	x	-2.6%[201 µM]	x
CN(C)Cc1ccc(-c2cc3onc(-c4ccccc4)c3c(=O)n2C)cc1	x	8.0%[14.2 µM]	x	x	x	x
